Data published in PubChem BioAssay (EPA / NIEHS).
Calls of active or inactive are those of the source. How the source made its calls: active means hit-call score of the fitted dose curve at least 0.9, where 1 is the maximum; inactive means score below 0.9.

Assays:
[1] = APR_HepG2_P-H2AX_72hr: Apredica 72-hour HepG2 Assay for H2AX Phosphorylation (AID 2282916); conditions: imaging, actives raise or lower the signal;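 further: phospho-histone H2A.x immunostain intensity per cell marking DNA damage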
Outline: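 Phospho-H2A.x imaging endpoint in HepG2 after 72 hr compound exposure (0.39–200 uM, duplicate wells). Activity derived by bidirectional curve fitting with DMSO as baseline.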

[2] = APR_HepG2_MitoMembPot_72hr: Apredica 72-hour HepG2 Assay for Mitochondrial Membrane Potential (AID 2282917); conditions: imaging, actives raise or lower the signal
Outline: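 HepG2 cells exposed 72 h to compounds at 0.39–200 uM (0.5% v/v DMSO, duplicates); MitoTracker Red CMXRos 250 nM loaded 30 min before 3.7% formaldehyde fixation, imaged by HCS fluorescence. Bidirectional fit versus DMSO.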

[3] = APR_HepG2_MicrotubuleCSK_72hr: Apredica 72-hour HepG2 Assay for Microtubule CSK Stabilty (AID 2282919); conditions: HepG2 microtubule cytoskeleton, high-content imaging, actives raise or lower the signal
Outline: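 Ten-point dosing (0.39–200 uM, 0.5% DMSO) of HepG2 for 72 hr, with taxol as the cytoskeletal positive control. The cells were formaldehyde-fixed and then stained with alpha-tubulin/Cy5 and Hoechst. Imaging at 20x used a −2 um Z offset for tubulin.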

[4] = APR_HepG2_P-H2AX_24hr: Apredica 24-hour HepG2 Assay for H2AX Phosphorylation (AID 2282920); conditions: high-content imaging, actives raise or lower the signal
Outline: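 Signal comes from a FITC-labeled secondary detecting phospho-histone H2A.x in fixed HepG2 cells, quantified by automated imaging at 20x. Dosing ran 24 hr across 0.39–200 uM with 0.5% v/v DMSO.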

[5] = APR_HepG2_StressKinase_72hr: Apredica 72-hour HepG2 Assay for Stress Kinase (AID 2282921); conditions: HepG2 stress kinase (phospho-c-Jun) imaging, actives raise or lower the signal
Outline: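 Stress kinase signal reflects nuclear phospho-c-Jun staining in fixed, permeabilized cells exposed 72 h to compound at 0.39–200 uM; DMSO-normalized, fitted for increases or decreases.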

[6] = APR_HepG2_StressKinase_24hr: Apredica 24-hour HepG2 Assay for Stress Kinase (AID 2282922); conditions: HepG2 stress kinase (phospho-c-Jun) imaging, actives raise or lower the signal
Outline: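 After 24 hr compound treatment (up to 200 uM, final DMSO 0.5% v/v), HepG2 cells are fixed and multiplex-labeled; phospho-c-Jun intensity is captured by high-content fluorescence imaging and analyzed relative to DMSO.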

[7] = APR_HepG2_p53Act_72hr: Apredica 72-hour HepG2 Assay for p53 Activation (AID 2282923); conditions: high-content imaging, actives raise or lower the signal;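 further: average cellular p53 protein immunofluorescence intensity in HepG2 cells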
Outline: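 Fixed-cell p53 staining (sheep primary, Cy5 secondary) measured by fluorescence imaging following 72 hr treatment at 0.39–200 uM in 0.5% DMSO; DMSO served as negative control and baseline.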

[8] = APR_HepG2_MitoMass_72hr: Apredica 72-hour HepG2 Assay for Mitochondrial Mass (AID 2282924); conditions: high-content imaging, actives raise or lower the signal;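 further: MitoTracker Red CMXRos stain intensity per cell imaged as mitochondrial mass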
Outline: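 Steps: treat HepG2 72 hr (0.39–200 uM, duplicate wells); load MitoTracker Red CMXRos, 250 nM, 30 min; fix with 3.7% formaldehyde, permeabilise with 0.5% Triton X-100; capture images, nuclei via Hoechst 33342; fit bidirectionally against DMSO.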

[9] = APR_HepG2_NuclearSize_72hr: Apredica 72-hour HepG2 Assay for Nuclear Size (AID 2282925); conditions: high-content imaging, actives raise or lower the signal
Outline: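 Compounds (0.39–200 uM, final DMSO 0.5%) were applied to HepG2 for 72 hr. Cells were then formaldehyde-fixed, permeabilized and labelled with Hoechst 33342. Nuclear diameter was quantified from six images per well.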

[10] = APR_HepG2_MitoticArrest_72hr: Apredica 72-hour HepG2 Assay for Mitotic Arrest (AID 2282918); conditions: high-content imaging, actives raise or lower the signal
Outline: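 Mitotic arrest in HepG2 is scored from phospho-histone H3 staining after 72 hr dosing across 0.39–200 uM, with DMSO at 0.5% v/v. Nuclei are identified by Hoechst 33342 and fluorescence intensity is quantified per cell.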

Measured: AC50

ClC1=C(Cl)C2(Cl)C3C(Cl)C=CC3C1(Cl)C2(Cl)Cl (centres undefined)
active: [1] 65.9 µM | [3] 88.5 µM | [4] 80.7 µM | [5] 84.8 µM | [7] 63.7 µM | [8] 88.9 µM
inactive: [2] | [6] | [9]

CCC[CH2][Sn]([Cl])([CH2]CCC)[CH2]CCC
active: [10] 0.0382 µM | [4] 1.41 µM | [6] 3.39 µM | [7] 0.0297 µM | [8] 0.0466 µM
inactive: [2] | [3] | [5] | [9]

CC(C)(OOC(C)(C)c1ccccc1)c1ccccc1
not listed: [10]
inactive: all other assays above

CO[C@@H]1[C@H](OC(=O)NC(=O)CCl)CC[C@]2(CO2)[C@H]1[C@@]1(C)O[C@@H]1CC=C(C)C
not listed: [10]
inactive: all other assays above

Clc1ccc(Cl)c(Cl)c1
not listed: [10]
inactive: all other assays above

Nc1ccc(Oc2ccc(N)cc2)cc1
not listed: [1]
inactive: all other assays above

[As]#[In]
not listed: [1]
inactive: all other assays above

C[N+](C)(C)CC1CO1 (centres undefined)
inactive: [1] | [4] | [5] | [6] | [7] | [9]

O=C(O)C1C2CCC(O2)C1C(=O)O (centres undefined)
active: [10] 19.6 µM | [4] 29.4 µM | [7] 21.2 µM | [8] 50.2 µM | [9] 36 µM
inactive: [2] | [3] | [5] | [6]

Cc1ccc(N)cc1
not listed: [10]
inactive: all other assays above

O=C(Oc1ccc(Br)cc1)N1CCN2CCC1CC2
active: [10] 106 µM | [7] 103 µM
not listed: [1]
inactive: all other assays above

CS(=O)(=O)NC(=O)c1cc(Oc2ccc(C(F)(F)F)cc2Cl)ccc1[N+](=O)[O-]
not listed: [10]
inactive: all other assays above

C1=Cc2cccc3cccc1c23
not listed: [10]
inactive: all other assays above

COP(=S)(OC)SCN1C(=O)c2ccccc2C1=O
not listed: [1]
inactive: all other assays above

CCCCCCCCOC(=O)c1ccc(C(=O)OCCCCCCCC)c(C(=O)OCCCCCCCC)c1
not listed: [1]
inactive: all other assays above

CCN(CC)CCO
not listed: [10]
inactive: all other assays above

N#CC(Br)Br
active: [10] 73.6 µM | [4] 88.8 µM
not listed: [1] | [7]
inactive: all other assays above

CC(C)N(Cc1ccccc1)C(=O)C(C)(C)C
not listed: [1] | [10]
inactive: all other assays above

Cc1ccc([N+](=O)[O-])cc1
not listed: [1] | [10]
inactive: all other assays above

CCC12COCN1COC2
active: [4] 87.6 µM | [6] 99.5 µM | [7] 79.2 µM
not listed: [1] | [10]
inactive: all other assays above

CC(C)(C)C(O)(CCc1ccc(Cl)cc1)Cn1cncn1 (centres undefined)
inactive: [2] | [9]
active: [3] 107 µM | [4] 113 µM | [5] 113 µM | [6] 108 µM | [7] 121 µM | [8] 105 µM

[Cl-].[Cl-].[Hg+2]
active: [3] 13.2 µM | [4] 21.5 µM | [6] 19.8 µM
not listed: [1] | [10]
inactive: all other assays above

CCCCCOC(=O)c1ccccc1C(=O)OCCCCC
not listed: [1] | [10]
inactive: all other assays above

CCNS(=O)(=O)C(F)(F)C(F)(F)C(F)(F)C(F)(F)C(F)(F)C(F)(F)C(F)(F)C(F)(F)F
active: [2] 91.2 µM | [10] 72.5 µM | [3] 77.6 µM | [4] 68.5 µM | [5] 112 µM | [9] 105 µM
inactive: [6] | [8]

CCOC(=O)[C@]1(c2ccccc2)Oc2ccccc2[C@@H]1N
active: [10] 90.8 µM | [4] 120 µM | [5] 109 µM
not listed: [1] | [7]
inactive: all other assays above

CCCCCCCCCCCCCN1CC(C)OC(C)C1 (centres undefined)
active: [4] 76.6 µM
not listed: [1] | [10]
inactive: all other assays above

Oc1ccccc1Cl
not listed: [1]
inactive: all other assays above

O=[N+]([O-])C(Br)(CO)CO
active: [9] 163 µM
not listed: [1] | [7]
inactive: all other assays above

Brc1ccc(Oc2ccccc2)cc1
not listed: [1] | [10]
inactive: all other assays above

CC(C)COC(=O)c1ccccc1C(=O)OCC(C)C
active: [2] 80 µM | [4] 77.3 µM | [8] 84.7 µM
inactive: [3] | [5] | [6] | [9]

CCOc1cccc(C2(N3CCN(c4ccccc4)CC3)CCC(C)CC2)c1 (centres undefined)
not listed: [1] | [10]
inactive: all other assays above

CCC(C)c1ccc(O)cc1 (centres undefined)
not listed: [1] | [10]
inactive: all other assays above

CC(C)(C)OOC(=O)c1ccccc1
inactive: [3] | [6] | [9]
active: [2] 20.1 µM | [4] 16.4 µM | [5] 50 µM | [7] 21.5 µM | [8] 54 µM

c1ccc2c(c1)-c1cccc3cccc-2c13
not listed: [1] | [10]
inactive: all other assays above

Nc1ccc(Cc2ccc(N)cc2)cc1
not listed: [1] | [10]
inactive: all other assays above

c1ccc(N=Nc2ccccc2)cc1
not listed: [1] | [10]
inactive: all other assays above

CCCCCCCCn1sccc1=O
active: [2] 96.1 µM | [4] 6.1 µM | [5] 5.97 µM | [6] 3.47 µM | [7] 3.54 µM | [8] 3.51 µM
inactive: [3] | [9]

Clc1ccc(C(c2ccc(Cl)cc2)C(Cl)(Cl)Cl)cc1
active: [2] 30.4 µM | [4] 50.5 µM | [6] 51.9 µM
not listed: [1] | [10]
inactive: all other assays above

[O-][Cl+]O
active: [4] 66.5 µM | [6] 110 µM | [9] 157 µM
not listed: [1]
inactive: all other assays above

CN(C)c1ccccc1
not listed: [1] | [10]
inactive: all other assays above

N#CC(Br)(Br)C(N)=O
not listed: [1] | [10]
inactive: all other assays above

c1ccc(C2CO2)cc1 (centres undefined)
not listed: [1]
inactive: all other assays above

CNC(=O)Oc1cccc2c1OC(C)(C)C2
not listed: [1] | [10]
inactive: all other assays above

O=P(OCCCl)(OCCCl)OCCCl
inactive: [4] | [5] | [6] | [7] | [9]
